Results as given in the supplement of paper PMC6411743.
± gives the standard deviation of the averaged measurements. About 6,200 targets were measured; listed, in parts, are those with the largest changes and a random draw of the rest.

Compound: Nc1ncnc2c1ncn2[C@@H]1O[C@H](COP(=O)(O)OP(=O)(O)NP(=O)(O)O)[C@@H](O)[C@H]1O [adenylyl imidodiphosphate]
Test: NP40-soluble protein abundance relative to vehicle (solubility fold change) (ratio); higher = more soluble protein in presence of AMP-PNP
Procedure, shortened: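 Eight concentrations, 0.1 to 10 mM, were tested on Jurkat crude lysate for 10 min at room temperature and then 3 min at 37 °C, in three independent experiments. The lysate was solubilised with 0.8% NP40 and benzonase, ultracentrifuged, and the supernatant TMT-labelled for LC-MS/MS. Each value is the fold change against the detergent-processed vehicle in its own replicate, from vsn-normalised intensities.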

Chain of UniProt O15541 (O15541 whole entry): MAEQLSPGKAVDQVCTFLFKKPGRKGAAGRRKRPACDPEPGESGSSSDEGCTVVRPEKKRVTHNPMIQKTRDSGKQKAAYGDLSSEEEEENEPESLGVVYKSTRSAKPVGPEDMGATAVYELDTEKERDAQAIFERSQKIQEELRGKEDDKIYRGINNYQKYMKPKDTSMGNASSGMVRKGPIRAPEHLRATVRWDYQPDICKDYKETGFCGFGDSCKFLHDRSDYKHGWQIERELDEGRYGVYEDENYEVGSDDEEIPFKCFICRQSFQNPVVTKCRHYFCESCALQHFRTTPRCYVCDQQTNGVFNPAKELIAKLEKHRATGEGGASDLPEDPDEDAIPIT
Chain of UniProt Q9HCU9 (Q9HCU9 whole entry, one chain of several): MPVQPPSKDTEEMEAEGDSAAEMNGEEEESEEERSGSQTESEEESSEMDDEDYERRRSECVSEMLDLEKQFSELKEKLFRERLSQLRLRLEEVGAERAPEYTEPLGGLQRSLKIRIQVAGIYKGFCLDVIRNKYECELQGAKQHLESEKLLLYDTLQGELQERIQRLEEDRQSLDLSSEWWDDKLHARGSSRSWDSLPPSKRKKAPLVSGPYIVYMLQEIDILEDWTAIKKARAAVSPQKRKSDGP
Chain of UniProt Q9NQV6 (Q9NQV6 whole entry, one chain of several): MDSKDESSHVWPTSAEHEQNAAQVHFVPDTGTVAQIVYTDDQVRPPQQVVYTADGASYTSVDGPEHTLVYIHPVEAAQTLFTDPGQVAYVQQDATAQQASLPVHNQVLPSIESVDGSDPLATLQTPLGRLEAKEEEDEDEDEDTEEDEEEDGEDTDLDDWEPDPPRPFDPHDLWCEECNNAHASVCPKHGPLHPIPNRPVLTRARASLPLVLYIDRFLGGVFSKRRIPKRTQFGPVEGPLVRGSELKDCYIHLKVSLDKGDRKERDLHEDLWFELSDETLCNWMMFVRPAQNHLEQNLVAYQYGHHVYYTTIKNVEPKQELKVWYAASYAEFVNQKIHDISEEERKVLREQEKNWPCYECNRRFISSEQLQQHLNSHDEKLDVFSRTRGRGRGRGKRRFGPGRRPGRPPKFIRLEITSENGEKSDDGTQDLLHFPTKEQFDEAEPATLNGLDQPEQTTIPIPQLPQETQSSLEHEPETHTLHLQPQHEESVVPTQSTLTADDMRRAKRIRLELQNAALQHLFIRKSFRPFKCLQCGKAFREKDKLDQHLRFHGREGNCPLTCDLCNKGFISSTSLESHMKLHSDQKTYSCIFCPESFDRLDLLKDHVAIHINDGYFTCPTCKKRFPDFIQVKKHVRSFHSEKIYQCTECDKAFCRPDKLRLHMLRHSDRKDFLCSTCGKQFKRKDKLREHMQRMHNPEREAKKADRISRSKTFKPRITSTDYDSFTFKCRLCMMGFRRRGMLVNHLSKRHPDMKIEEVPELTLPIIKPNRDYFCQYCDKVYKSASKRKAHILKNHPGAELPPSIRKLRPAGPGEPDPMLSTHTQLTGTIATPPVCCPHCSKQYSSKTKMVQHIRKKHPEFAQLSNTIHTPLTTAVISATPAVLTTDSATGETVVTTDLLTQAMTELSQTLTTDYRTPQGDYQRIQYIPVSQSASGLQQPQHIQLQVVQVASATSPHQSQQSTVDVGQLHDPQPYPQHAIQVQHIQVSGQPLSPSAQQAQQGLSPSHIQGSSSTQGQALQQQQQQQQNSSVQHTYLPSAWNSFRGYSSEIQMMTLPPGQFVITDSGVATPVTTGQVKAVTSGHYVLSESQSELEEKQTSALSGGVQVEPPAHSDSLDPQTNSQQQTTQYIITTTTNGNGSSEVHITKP
Chain of UniProt Q9BY11 (Q9BY11 whole entry, one chain of several): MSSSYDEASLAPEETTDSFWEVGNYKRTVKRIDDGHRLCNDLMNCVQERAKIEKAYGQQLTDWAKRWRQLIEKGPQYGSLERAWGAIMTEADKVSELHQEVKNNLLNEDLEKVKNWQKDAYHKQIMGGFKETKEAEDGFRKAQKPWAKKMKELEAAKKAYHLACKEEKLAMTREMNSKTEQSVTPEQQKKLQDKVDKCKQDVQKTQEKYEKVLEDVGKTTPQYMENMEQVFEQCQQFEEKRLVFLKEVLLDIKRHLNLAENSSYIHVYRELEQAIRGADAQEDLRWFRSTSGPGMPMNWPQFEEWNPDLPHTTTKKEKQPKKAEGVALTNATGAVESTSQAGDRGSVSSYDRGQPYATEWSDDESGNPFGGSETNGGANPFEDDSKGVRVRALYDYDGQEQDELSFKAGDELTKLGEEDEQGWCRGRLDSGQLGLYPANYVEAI
Chain of UniProt Q9UHB6 (Q9UHB6 whole entry, one chain of several): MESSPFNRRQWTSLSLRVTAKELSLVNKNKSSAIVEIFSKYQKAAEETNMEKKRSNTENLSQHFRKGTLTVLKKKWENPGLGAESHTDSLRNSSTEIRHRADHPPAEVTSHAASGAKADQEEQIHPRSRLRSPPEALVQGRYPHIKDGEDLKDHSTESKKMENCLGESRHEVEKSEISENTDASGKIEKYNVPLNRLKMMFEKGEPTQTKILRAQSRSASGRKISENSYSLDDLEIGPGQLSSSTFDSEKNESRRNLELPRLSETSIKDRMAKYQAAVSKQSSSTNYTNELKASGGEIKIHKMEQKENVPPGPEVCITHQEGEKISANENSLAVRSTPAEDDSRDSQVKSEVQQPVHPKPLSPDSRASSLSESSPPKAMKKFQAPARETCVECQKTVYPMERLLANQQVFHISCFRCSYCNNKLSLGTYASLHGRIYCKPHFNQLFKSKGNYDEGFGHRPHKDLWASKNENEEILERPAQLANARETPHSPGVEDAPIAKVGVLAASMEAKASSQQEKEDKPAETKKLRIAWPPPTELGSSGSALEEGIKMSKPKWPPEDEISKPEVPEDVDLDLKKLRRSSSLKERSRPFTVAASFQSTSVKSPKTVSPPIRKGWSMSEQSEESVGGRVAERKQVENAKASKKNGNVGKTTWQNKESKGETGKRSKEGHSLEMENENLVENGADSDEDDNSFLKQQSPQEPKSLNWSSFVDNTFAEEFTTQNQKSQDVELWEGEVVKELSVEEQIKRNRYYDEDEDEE
Chain of UniProt P98171 (P98171 whole entry, one chain of several): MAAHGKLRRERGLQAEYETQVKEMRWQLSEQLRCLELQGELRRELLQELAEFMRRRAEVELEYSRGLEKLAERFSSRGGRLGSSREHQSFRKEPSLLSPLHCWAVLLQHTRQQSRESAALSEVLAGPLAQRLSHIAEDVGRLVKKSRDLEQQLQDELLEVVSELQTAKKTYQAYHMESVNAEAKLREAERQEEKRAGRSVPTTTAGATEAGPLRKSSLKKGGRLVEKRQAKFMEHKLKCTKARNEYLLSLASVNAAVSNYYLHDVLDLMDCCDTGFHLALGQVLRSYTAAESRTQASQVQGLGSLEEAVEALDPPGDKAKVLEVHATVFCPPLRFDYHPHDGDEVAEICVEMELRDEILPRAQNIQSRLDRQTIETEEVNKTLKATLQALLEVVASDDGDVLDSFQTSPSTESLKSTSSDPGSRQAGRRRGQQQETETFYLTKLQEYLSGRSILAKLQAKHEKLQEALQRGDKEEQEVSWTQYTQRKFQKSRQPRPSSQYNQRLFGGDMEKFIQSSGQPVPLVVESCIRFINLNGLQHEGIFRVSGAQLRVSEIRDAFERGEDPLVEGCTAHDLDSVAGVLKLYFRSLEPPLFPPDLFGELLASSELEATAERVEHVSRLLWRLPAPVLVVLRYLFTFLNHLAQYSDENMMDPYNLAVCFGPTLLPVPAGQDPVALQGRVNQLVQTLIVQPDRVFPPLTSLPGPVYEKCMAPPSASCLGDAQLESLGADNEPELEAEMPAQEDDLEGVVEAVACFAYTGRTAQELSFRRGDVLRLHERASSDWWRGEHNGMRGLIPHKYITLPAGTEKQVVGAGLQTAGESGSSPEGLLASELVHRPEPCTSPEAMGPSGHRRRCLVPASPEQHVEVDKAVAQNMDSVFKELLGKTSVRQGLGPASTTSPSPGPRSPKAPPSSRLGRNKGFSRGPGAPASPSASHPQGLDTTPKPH
Chain of UniProt Q49A26 (Q49A26 whole entry, one chain of several): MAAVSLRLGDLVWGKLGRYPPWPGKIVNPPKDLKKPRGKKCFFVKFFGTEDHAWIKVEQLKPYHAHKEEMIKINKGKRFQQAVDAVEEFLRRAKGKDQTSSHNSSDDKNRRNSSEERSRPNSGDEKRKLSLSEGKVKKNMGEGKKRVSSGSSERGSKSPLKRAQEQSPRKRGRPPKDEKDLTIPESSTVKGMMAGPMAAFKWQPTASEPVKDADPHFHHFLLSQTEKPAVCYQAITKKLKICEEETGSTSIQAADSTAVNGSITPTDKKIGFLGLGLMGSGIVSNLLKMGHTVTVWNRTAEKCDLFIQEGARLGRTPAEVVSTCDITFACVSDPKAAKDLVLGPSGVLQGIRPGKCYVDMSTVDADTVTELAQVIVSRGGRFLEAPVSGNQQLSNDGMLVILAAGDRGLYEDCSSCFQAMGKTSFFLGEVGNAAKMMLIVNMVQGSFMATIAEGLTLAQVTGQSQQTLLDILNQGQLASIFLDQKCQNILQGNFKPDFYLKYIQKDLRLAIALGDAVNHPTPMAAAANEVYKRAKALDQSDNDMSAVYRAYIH
Chain of UniProt A6NKD9 (A6NKD9 whole entry): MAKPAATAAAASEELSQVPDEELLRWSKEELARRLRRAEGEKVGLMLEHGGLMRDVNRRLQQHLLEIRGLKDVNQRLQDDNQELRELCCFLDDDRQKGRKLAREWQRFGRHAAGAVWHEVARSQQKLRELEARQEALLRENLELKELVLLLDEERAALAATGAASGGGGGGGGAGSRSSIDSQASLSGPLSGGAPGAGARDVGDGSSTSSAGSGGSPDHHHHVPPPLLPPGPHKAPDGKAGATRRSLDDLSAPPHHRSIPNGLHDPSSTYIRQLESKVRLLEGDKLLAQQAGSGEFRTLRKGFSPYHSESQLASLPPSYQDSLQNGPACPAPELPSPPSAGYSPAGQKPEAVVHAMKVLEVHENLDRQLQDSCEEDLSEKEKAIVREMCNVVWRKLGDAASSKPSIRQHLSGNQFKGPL

Target	NP40-soluble protein abundance (concentration: 1mM)	NP40-soluble protein abundance (concentration: 2mM)	NP40-soluble protein abundance (concentration: 4mM)	NP40-soluble protein abundance (concentration: 6mM)	NP40-soluble protein abundance (concentration: 8mM)	NP40-soluble protein abundance (concentration: 10mM)
RNF113A (UniProt O15541)	1.02 ± 0.038	1.04 ± 0.089	0.999 ± 0.029	0.979 ± 0.017	0.935 ± 0.012	0.973 ± 0.035
HMGN4 (UniProt O00479)	1.024 ± 0.01	1.01 ± 0.047	1.04 ± 0.056	1.1 ± 0.07	1.08 ± 0.075	1.22 ± 0.076
J3KS94|J3QQK6|P02686|P02686-2 (UniProt P02686)	0.968 ± 0.054	0.993 ± 0.035	0.96 ± 0.03	0.928 ± 0.033	0.896 ± 0.013	0.903 ± 0.029
B5MCX3|Q15019|Q15019-2 (UniProt Q15019)	1.027 ± 0.0023	0.997 ± 0.032	1.003 ± 0.0091	0.984 ± 0.026	0.98 ± 0.017	0.952 ± 0.037
F8VQE1|Q9UHB6|Q9UHB6-2 (UniProt Q9UHB6)	1.17 ± 0.073	1.28 ± 0.2	1.33 ± 0.12	1.39 ± 0.18	1.37 ± 0.17	1.58 ± 0.21
E7EQN5|P98171|P98171-2 (UniProt P98171)	0.999 ± 0.013	0.997 ± 0.05	1.02 ± 0.032	1.03 ± 0.077	1.01 ± 0.056	1.04 ± 0.023
CCDC85C (UniProt A6NKD9)	0.9594 ± 0.0012	1.0044 ± 0.00019	0.953 ± 0.035	0.9849 ± 0.007	0.9793 ± 0.0043	0.9704 ± 0.0054
K7EMM8|Q49A26|Q49A26-2|Q49A26-3|Q49A26-4 (UniProt Q49A26)	1.07 ± 0.062	1.14 ± 0.1	1.16 ± 0.14	1.25 ± 0.17	1.31 ± 0.2	1.47 ± 0.3
B4DXZ6|P51114 (UniProt P51114)	1.12 ± 0.029	1.17 ± 0.039	1.3 ± 0.055	1.43 ± 0.15	1.55 ± 0.2	1.62 ± 0.2
F8VVZ0|P61020 (UniProt P61020)	1.03 ± 0.028	0.993 ± 0.013	1.01 ± 0.024	1.07 ± 0.026	1.08 ± 0.064	1.05 ± 0.018
E9PJF5|G5E9I4|H0YCF7|Q9HCU9 (UniProt Q9HCU9)	1.03 ± 0.018	1.05 ± 0.04	1.01 ± 0.012	1 ± 0.016	0.989 ± 0.041	1.02 ± 0.051
F6U236|Q9BY11 (UniProt Q9BY11)	0.978 ± 0.036	1.03 ± 0.057	0.968 ± 0.018	1 ± 0.063	0.978 ± 0.069	0.989 ± 0.054
SART1 (UniProt O43290)	1.07 ± 0.048	1.12 ± 0.054	1.11 ± 0.034	1.22 ± 0.089	1.26 ± 0.067	1.36 ± 0.081
ARPC2 (UniProt O15144)	0.974 ± 0.033	0.896 ± 0.11	0.937 ± 0.023	0.976 ± 0.031	0.994 ± 0.046	0.957 ± 0.048
E9PLV1|Q9NQV6|Q9NQV6-1|Q9NQV6-2|Q9NQV6-4|Q9NQV6-5|Q9NQV6-6|Q9NQV6-7|E9PRS0 (UniProt Q9NQV6)	1 ± 0.012	0.963 ± 0.055	0.9952 ± 0.0059	0.989 ± 0.021	1 ± 0.034	0.98 ± 0.023
